What all share (experiment): NCI-60 one-dose screen, 48 h (100 = growth as untreated, 0 = no growth, -100 = all killed)
Common to all, as to conditions: 10 µM unless noted

In assay [1] the test system is SR leukemia.
In assay [2] the test system is RPMI-8226 leukemia.
Assay [3] relates to OVCAR-8 ovarian.
Assay [4] has as its system OVCAR-5 ovarian.
The subject of assay [5] is OVCAR-4 ovarian.
Assay [6] concerns SK-OV-3 ovarian.
For assay [7], the system named is IGROV1 ovarian.
The subject of assay [8] is OVCAR-3 ovarian.
Assay [9] relates to HS 578T breast.
Assay [10] relates to NCI/ADR-RES ovarian.
For assay [11], the system named is T-47D breast.
For assay [12], the system named is BT-549 breast.
For assay [13], the system named is MDA-MB-435 melanoma.
The test system of assay [14] is SW-620 colon.
In assay [15] the test system is MCF7 breast.
Assay [16] has as its system HCT-116 colon.
The test system of assay [17] is HCC-2998 colon.
The subject of assay [18] is KM12 colon.

About 83,000 compounds went through this panel and 20% of them were active in at least one assay; those are over-represented in the sample as a whole.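 Treatment: one concentration, 48 hours, 96-well format. Scoring: percent growth, with anything below 10 considered active.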 Values without a mark were called inactive. The source made the active and inactive calls.

`CCOC(=O)c1cc(C(=O)c2ccc(Br)cc2)n2ccc(/C=C/c3cc[n+](CC(=O)c4ccc(OC)cc4)cc3)cc12`: the growth is -2.64% (active) in assay [1]; 45.7% in assay [2]; 59.9% in [3]; 102% in assay [4]; 86.7% in assay [5]; 114% in assay [6]. For the same compound, the growth in [7] is 86%; in assay [8] it was 102%; in [9], 129%; in assay [10], 87.5%; in assay [11] it was 90.1%; in assay [12], 109%. Further, the growth is 101% in assay [13]; 48.6% in [14]; -9.87% (active) in assay [15]; 37.7% in [16]; 95.1% in assay [17]; 99.2% in [18].

Turning to `COc1ccccc1/C(C)=N/NC(=O)CSc1nc2ccccc2c(=O)n1Cc1ccc(S(N)(=O)=O)cc1`, the growth is 96.1% in [1]; 99.5% in assay [2]; 98.7% in assay [3]; 97.9% in [4]; 94.9% in [5]; 115% in assay [6]. Also, the growth is 102% in assay [7]; 108% in assay [8]; 85.4% in assay [9]; 99.5% in assay [10]; 97.6% in [11]; 99.3% in assay [12]. Besides, the growth in assay [13] was 103%; in assay [14], 100%; in assay [15], 89.2%; in assay [16], 95.9%; in [17] it was 95.9%; in assay [18], 102%.

As to `COc1ccc(C(=O)NNc2nc(Cl)nc(N3CCN(C(c4ccccc4)c4ccccc4)CC3)n2)cc1`, the growth is -29.6% (active) in assay [1]; 84.2% in assay [2]; 34.1% in assay [3]; 96.9% in assay [4]; 20.5% in assay [5]; 101% in assay [6]. For the same compound, the growth is -59.7% (active) in [7]; -71.5% (active) in [8]; 67.1% in [9]; 50% in assay [10]; 85.5% in [11]; 52.2% in [12]. In addition, the growth in assay [13] is 90.6%; in assay [14], 9.22% (active); in assay [15] it was 89.3%; in assay [16] it was 9% (active); in assay [17], -10.7% (active); in assay [18], 92.4%.

Regarding `Cc1ccc(/C=N/NC(=O)CSc2nc3ccccc3c(=O)n2Cc2ccc(S(N)(=O)=O)cc2)cc1`, the growth is 49.4% in assay [1]; 95.1% in assay [2]; 93.6% in assay [3]; 95.6% in assay [4]; 106% in [5]; 103% in assay [6]. Also, the growth is 96.2% in assay [7]; 79.6% in assay [8]; 88.5% in [9]; 96.8% in assay [10]; 81.7% in assay [11]; 103% in [12]. In addition, the growth in assay [13] was 46.2%; in assay [14], 94%; in assay [15], 59.4%; in assay [16], 97.8%; in assay [17], 99.9%; in assay [18], 86.3%.

Consider `COc1cc(NC(C)CCCNC(=O)CCC(=O)NCCCNCCCCCCCCNCCCNC(=O)CCC(=O)NCCCC(C)Nc2cc(OC)cc3cccnc23)c2ncccc2c1` (centres undefined), for which the growth in assay [1] is 107%; in [2], 53.5%; in assay [3] it was 70.6%; in assay [4] it was 66.8%; in assay [5] it was 18.1%; in assay [6], 97.9%. For the same compound, the growth in assay [7] is 59.1%; in [8], 39.8%; in assay [9], 75%; in assay [10], 91.7%; in assay [11], 7.63% (active); in assay [12], 95.2%. Also, the growth in assay [13] is 70.7%; in assay [14] it was 78%; in assay [15], 34.6%; in [16] it was 52.5%; in assay [17], 69.5%; in assay [18] it was 82.1%.

In the case of `O=C(Nc1ccc(NC(=O)c2cc(=O)[nH]c3ccccc23)cc1)Nc1cccc(Cl)c1`, the growth in assay [1] was 36.2%; in assay [2], 96.3%; in assay [3], 85.9%; in [4], 87.9%; in [5], 78.8%; in [6], 74.8%. The growth in assay [7] is 69%; in [8] it was 89.2%; in assay [9], 93.5%; in assay [10] it was 94.9%; in [11] it was 68.6%; in assay [12] it was 79%. Besides, the growth in assay [13] was 97%; in assay [14], 89.9%; in assay [15], 76%; in assay [16], 82%; in assay [17], 83.6%; in assay [18] it was -55.9% (active).

For `O=S(=O)(NCCNc1nccc(-c2c(-c3cccc(F)c3)nc3sccn23)n1)c1ccccc1`, the growth is 29.3% in [1]; 43.5% in [2]; 33.9% in assay [3]; 79.6% in [4]; 40% in assay [5]; 57.2% in assay [6]. In addition, the growth in assay [7] was 4.9% (active); in assay [8], 58.9%; in [9], 55.5%; in assay [10], 46.3%; in assay [11] it was 18.8%; in assay [12], 50.4%. Besides, the growth in assay [13] was 17.4%; in assay [14] it was 44.5%; in [15] it was 21.7%; in assay [16], 22.7%; in [17], 66.4%; in assay [18], 28.8%.

As to `Fc1ccc2c(-c3cncn3CCc3ccccc3)c[nH]c2c1`, the growth was 96.3% in assay [1]; 72.7% in assay [2]; 97.7% in assay [3]; 92.9% in assay [4]; 60.7% in assay [5]; 97.6% in assay [6]. In addition, the growth in assay [7] was 77.4%; in assay [8], 85.7%; in [9] it was 67.3%; in assay [10], 95.1%; in assay [11], 74.4%; in [12], 105%. In addition, the growth in assay [13] is 93.2%; in [14], 90.8%; in assay [15], 86.6%; in assay [16], 75.7%; in assay [17], 102%; in assay [18], 97.9%.

The values are drawn from PubChem BioAssay (NCI).
